D2 PAM-1: D2 dopamine receptor (human) potentiation | HEK293 T-REx D2, calcium flux, EC20 dopamine potentiation | potentiation, % at 10 µM | 340,000 tested, 0.34% active | AID 485347;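 active = potentiation over 3 SD above the plate norm, cut at about 30% in these data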
Target sequence (P14416 whole entry, looked up): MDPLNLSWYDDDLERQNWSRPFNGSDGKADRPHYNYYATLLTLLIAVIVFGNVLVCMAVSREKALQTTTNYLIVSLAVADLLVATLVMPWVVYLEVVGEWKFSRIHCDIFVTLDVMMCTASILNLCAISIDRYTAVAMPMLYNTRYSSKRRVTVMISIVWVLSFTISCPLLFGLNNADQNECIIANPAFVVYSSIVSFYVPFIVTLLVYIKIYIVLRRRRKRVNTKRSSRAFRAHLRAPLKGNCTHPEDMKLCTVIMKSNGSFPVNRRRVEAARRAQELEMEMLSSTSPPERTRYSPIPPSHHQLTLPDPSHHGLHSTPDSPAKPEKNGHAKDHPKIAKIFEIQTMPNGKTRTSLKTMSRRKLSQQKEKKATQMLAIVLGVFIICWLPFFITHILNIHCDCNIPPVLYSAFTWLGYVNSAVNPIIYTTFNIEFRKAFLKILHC
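Potentiation of an EC20 dopamine calcium response measured kinetically over 180 s, after a preceding 180 s compound-only read flagging agonists. Cells: inducible Hek293 Trex D2 line, 4000/well, cultured overnight at 30 C before dye loading.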
D2 antag: antagonists of human D2 dopamine receptor; HEK293 TREx D2 cells, calcium flux, dopamine EC80; inhibition, % at 10 µM; 340,000 tested, 2% active; AID 485344; in the data active = inhibition above about 30%; inactive = below that, where a call was filed
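Tetracycline-induced HEK293 T-REx cells expressing D2 force-coupled to calcium signalling were dye-loaded, exposed to compound for 180 s, then challenged with an EC80 of dopamine; calcium flux was followed kinetically for a further 180 s.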
D2 PAM-2: positive allosteric modulators of human D2 dopamine receptor; 360,000 tested, 0.23% active; DiscoveRx D2 beta-arrestin cells, luminescence, 90 min; 100% = 57 uM dopamine signal; potentiation, % (concentration not given with the values); P14416; in the data active = potentiation above about 50%; inconclusive = mostly about 30% to 49%
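D2 cells co-treated with compound plus 50 nM dopamine (EC20) for 90 min at 37 deg C to detect potentiation. Beta-arrestin recruitment was read as enzyme-fragment luminescence after 1 h at ambient temperature. Full response was set by 57 uM dopamine.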
D2 ag-1: human D2 receptor agonism in beta-arrestin assay. DiscoveRx PathHunter D2 beta-arrestin, luminescence, 90 min; 100% = 57 uM dopamine signal. activation, % (concentration not given with the values). 360,000 tested, 0.084% active. AID 624465; in the data active = activation above about 40%; inconclusive = between about 15% and that limit
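Agonist mode: compounds alone added to overnight-plated D2 PathHunter cells for 90 min at 37 C, with 57 uM final dopamine (EC100) defining full response. Beta-arrestin recruitment detected by chemiluminescent reagent, read after 1 h at ambient temperature.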
D2 ag-2: activates the human D2 dopamine receptor; P14416; HEK293 T-REx D2 cells, calcium flux agonist mode; activation, % at 2 µM; 340,000 tested, 0.53% active;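 active = activation over 3 SD above normal in the single-dose calcium agonist read, cut at about 30% in these data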
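Tetracycline-induced HEK293 Trex cells with D2 receptor force-coupled to calcium signaling, plated overnight at 30 C and loaded with no-wash calcium dye. Calcium flux read kinetically for 180 s after compound addition; responses flag agonists.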
D3 arrestin ag: D3 receptor agonism confirmed, beta-arrestin readout; shares compounds with D2 ag-2; DiscoveRx D3 beta-arrestin cells, luminescence, 90 min; Potency, µM (doses to about 76.9 µM), actives largely listed as activators; 2,300 tested, 4% active; also: nearly all actives have a fitted effect of over 70% in size
D2 ag-3: counter-screen for D3 agonists: human D2 dopamine receptor agonism. shares compounds with D2 ag-2. DiscoveRx PathHunter D2 beta-arrestin, luminescence, 90 min; response scale: percent relative to full dopamine signal. Potency, µM (highest dose often 76.9 µM), usual class: activators. 2,300 tested, 5.9% active; also: nearly all actives have a fitted effect of over 70% in size
Of the large screens only hits and unclear results are named; the others gave an inactive call (follow-up assays come after a bar, where shown). Most compounds without a hit are left out; they make up all but 2.4% or so of the library. Unless noted, calls follow the shape of the dose curve; as a rule, active = well fitted activation curve with a large enough effect; inconclusive = small, poorly fitted or top-dose-only effect; inactive = flat fitted curve, though single readings scatter.

CC(=O)Nc1ccc(S(=O)(=O)NCC2CCCO2)cc1 (configuration not stated)	none (no result: D2 PAM-1, D2 antag, D2 ag-2)
O=C1CCN(Cc2ccccc2)CCN1[C@H](COc1ccccc1)Cc1ccccc1	none
Cn1c(=O)oc2cc(S(=O)(=O)N3CCC4(CC3)OCCO4)ccc21	none
CCC(=O)Oc1ccc2c(=O)c(-c3ccc4ccccc4n3)c(CC)oc2c1C	none
NC[C@@H]1O[C@H](C23CC4CC(CC(C4)C2)C3)Cc2c1ccc(O)c2O	D2 antag 66, D2 PAM-2 inconclusive, D2 ag-1 50, D2 ag-2 85 | D3 arrestin ag 32µM | D2 ag-3 35µM
CC(=O)Nc1ccc(C(=O)OCCCOC(=O)c2ccc(NC(C)=O)cc2)cc1	D2 ag-2 76 | D3 arrestin ag inactive | D2 ag-3 inactive
CCOc1ccccc1N1C(=O)CC(Sc2ncccc2C(=O)O)C1=O (configuration not stated)	D2 antag 36
COc1ccc(S(=O)(=O)NCC(=O)N(Cc2ccco2)C(C(=O)NC(C)(C)C)C(C)C)cc1 (configuration not stated)	none
CCOC(=O)N1CCC(N2CCN(Cc3ccc(F)c(F)c3)C(CCO)C2)CC1 (configuration not stated)	D2 ag-2 40 | D3 arrestin ag inactive | D2 ag-3 inactive
CCn1c(SCC(=O)Nc2cc(C)on2)nnc1-c1c[nH]c2ccccc12	none
CCc1ccc(NC(=O)CSc2ccc3nnc(CCNS(=O)(=O)c4ccc(OC)cc4)n3n2)cc1	none (no result: D2 antag, D2 PAM-2, D2 ag-1)
CCCCN1/C(=C/c2ccc3ccccc3[n+]2CC)Sc2ccccc21	none
COc1ccc2ccccc2c1/C=N/NC(=O)c1nnn(-c2nonc2N)c1CN(C)C	none
Nc1nc(CN2CCN(c3ccccn3)CC2)nc(Nc2ccc(Cl)cc2)n1	D2 antag 74, D2 PAM-2 56, D2 ag-1 41, D2 ag-2 90 | D3 arrestin ag inactive | D2 ag-3 18µM
COC(=O)c1ccccc1NC(=O)NCCc1c(C)nn(C)c1C	none (no result: D2 antag, D2 PAM-2, D2 ag-1)
O=C(NC1(C(F)(F)F)NC(=O)N(c2ccccc2)C1=O)c1cccs1 (configuration not stated)	none | D3 arrestin ag inactive | D2 ag-3 inactive
COc1ccc(NC(=S)NC2CCN(Cc3ccccc3)CC2)cc1OC	none
CC(=O)Nc1cccc(NC(=O)CSc2nc(C3CC3)nc3ccccc23)c1	D2 antag 34 | D3 arrestin ag inactive | D2 ag-3 inactive
CCN(CC)CCN(Cc1cc2cc3c(cc2[nH]c1=O)OCCO3)C(=S)NCC1CCCO1 (configuration not stated)	none
Oc1ccc(/C=N/N2CCCCC2)c(O)c1O	none (no result: D2 PAM-1, D2 antag, D2 ag-2)
Nc1nc(N2CCN(Cc3ccccc3)CC2)n[nH]1	D2 PAM-2 inconclusive, D2 ag-1 67.7, D2 ag-2 94.3 | D3 arrestin ag inconclusive | D2 ag-3 4.47µM
O=C(c1ccco1)N1CCN(CCOCCOc2cccc3ccccc23)CC1	D2 antag 77, D2 ag-1 inconclusive, D2 ag-2 66 | D3 arrestin ag 7.9µM | D2 ag-3 25µM
O=C(Nc1ccc(C(=O)NCCCN2CCN(c3ccc(F)cc3)CC2)cc1)C1=CSCCO1	D2 antag 69, D2 ag-2 69 | D3 arrestin ag inactive | D2 ag-3 inactive
Cn1c2ccccc2c(=O)c2c(=O)n(C3CCCCCC3)c(C3CCCCC3)nc21	D2 ag-2 40 | D3 arrestin ag inactive | D2 ag-3 inactive
COc1ccc(CN2CCSCC2)c(OC)c1C	none
CCOC(=O)C1(C)CCCN(C(=O)c2ccc(OC)cc2)C1 (configuration not stated)	none (no result: D2 PAM-1, D2 antag, D2 ag-2)
CN(c1ccccc1)S(=O)(=O)c1ccc(C(=O)NCc2ccccc2CN2CCCC2)cc1	none
CCC1=C(c2ccc(C)cc2)S(=O)(=O)N=C1N1CCC(C(=O)Nc2ccccc2C(=O)OC)CC1	none (no result: D2 antag, D2 PAM-2, D2 ag-1)
CCN(CC)C(=O)CSc1nnc(-c2ccc(S(=O)(=O)N3CCOCC3)cc2)n1C	none
CC(C)CCOc1ccc(C2(C)NC(=O)NC2=O)cc1 (configuration not stated)	none
O=C(CCC1CCCC1)NNC(=O)c1ccc(F)cc1	none | D3 arrestin ag inactive | D2 ag-3 inactive
O=C(CN(c1cccc(C(F)(F)F)c1)S(=O)(=O)c1ccccc1)N1CCOCC1	D2 ag-1 inconclusive
Fc1ccc(C(NCCc2ccccc2)c2nnc(-c3ccccc3Cl)o2)cc1 (configuration not stated)	none (no result: D2 antag, D2 PAM-2, D2 ag-1)
CCCNC(=O)c1c2c(nc3ccccc13)C(=O)N(C1CCCCC1)C2	none (no result: D2 antag, D2 PAM-2, D2 ag-1)
COCCNC(=O)c1cccc(OC2CCN(Cc3cccc(C(C)=O)c3)CC2)c1	none
CC(=O)N(c1nnc(-c2ccc(C)cc2)s1)C1CCCC1	none
Cn1c(CC(=O)NCCO)c(Sc2ccccc2)c2ccccc21	D2 ag-2 50.3 | D3 arrestin ag inactive | D2 ag-3 inactive
CC(C)NS(=O)(=O)c1ccc(OCC(N)=O)c(Cl)c1	D2 antag 34
COCCNC(=O)c1cccc(OC2CCN(C(C)COc3ccccc3)CC2)c1 (configuration not stated)	D2 ag-2 44.8 | D3 arrestin ag inactive | D2 ag-3 inactive
O=C(OCC(=O)N1CCCc2ccccc21)c1ccc(C(F)(F)F)cc1	none
CCc1noc(C)c1C(=O)NNC(=O)c1ccccc1	none
OC(C#CCN1CCCCCC1)(c1ccccc1)c1cccnc1 (configuration not stated)	D2 antag 58
COc1cc(/C=C/C(=O)Nc2ccc3nc4n(c(=O)c3c2)CCCC4)cc(OC)c1OC	none
Cc1c(Cl)cccc1NC(=O)CSC(C)c1nc2ccccc2c(=O)[nH]1 (configuration not stated)	none | D3 arrestin ag inactive | D2 ag-3 inactive
Cc1ccc(C)c(OCC(O)CN2CCc3ccccc3C2)c1C (configuration not stated)	none
Cc1csc2ncnc(NC3CCN(Cc4ccccc4)CC3)c12	D2 antag 79
Cc1ccc(CNS(=O)(=O)c2cc3c(cc2C)NC(=O)CO3)cc1	D2 antag 48
CCCN(CCC)CCNC(=O)c1cc2c(-c3ccc(Cl)cc3)nn(C)c2s1	D2 antag 37, D2 ag-1 inconclusive, D2 ag-2 45 | D3 arrestin ag inactive | D2 ag-3 inconclusive
CNc1nc(N)c([N+](=O)[O-])c(NCc2ccccc2)n1	D2 antag 44 | D3 arrestin ag inactive | D2 ag-3 inactive

Source: PubChem BioAssay
